A selection: hits, their analogues and other compounds. The true share with any hit is near 7.5%.
ELG1 genotoxic: qHTS screen for small molecules that induce genotoxicity in human embryonic kidney (HEK293T) cells expressing luciferase-tagged ELG1. AID 504466, 2011. HEK293T ELG1-luciferase reporter, luminescence, 16 h. Potency, µM (titrated, usually from 46 µM), for the others: at the top dose activity change, positive = activation, usual class: activators. hit rate 1.3% among 330,000; note: % of control where 0% means no effect; nearly all actives have a fitted effect of over 60% in size
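Genotoxicity was scored as increased ELG1-luciferase reporter signal, measured by ONE-Glo luminescence (30 min, room temperature). Compound or vehicle exposure of the HEK293T reporter cells lasted 16 hr at 37°C.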
SMN2 splice up: qHTS Assay for Enhancers of SMN2 Splice Variant Expression. Potency, µM (doses to about 46.1 µM), for the others: at the top dose activity change, positive = activation, hits mostly activators. HEK293 SMN2-luciferase splicing reporter, luminescence, 30-36 h. hit rate 2.8% among 210,000; note: % of control where 0% means no effect; nearly all actives have a fitted effect of over 55% in size
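qHTS luciferase splicing reporter: luminescence rises when SMN2 exon 7 is included in transfected HEK293 cells. Compound exposure lasted 30-36 h at 37C, with 4.5 mM final sodium butyrate as control, followed by a ONE-Glo read.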
NPC1 promoter act: qHTS Assay for NPC1 Promoter Activators. Huh7 NPC1 promoter luciferase reporter, 24 h. Potency, µM (top dose mostly 9.22 µM), for inactives: top-dose activation, usual class: activators. hit rate 2.4% among 320,000. AID 485313, 2010; note: % of control where 0% means no effect; nearly all actives have a fitted effect of over 60% in size
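Huh7 cells stably carrying NPC1 promoter–luciferase, plated in Opti-MEM with 10% FBS for 2 h, were exposed to compound in DMSO for 24 h at 37 °C; luciferase reagent was added for 10 min and luminescence read.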
KinaseGlo FLuc: Counterscreen for Luciferase (Kinase-Glo TM) Inhibition; Kinase-Glo luciferase, ATP luminescence, 8 min; hit rate 0.28% among 200,000; Potency, µM (doses to about 38.3 µM), without a hit: at the highest dose activity change, negative = inhibition, usual class: inhibitors; Luciferin 4-monooxygenase (Photuris pensylvanica), Q27757; note: % is set by controls: 0 for no effect and ±100 for the full control effect; nearly all actives have a fitted effect of over 60% in size
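Light output from Kinase-Glo luciferase with luciferin and 10 uM ATP in 50 mM imidazole pH 7.2, KCl, MgCl2, Tween 20, BSA; compound pin-delivered, 8-min ambient incubation, then luminescence read.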
FLuc modulator: qHTS profiling assay for firefly luciferase inhibitor/activator using purifed enzyme and Km concentrations of substrates (counterscreen for miR-21 project). hit rate 6.9% among 360,000. AID 588342, 2011. Luciferin 4-monooxygenase (Photinus pyralis), P08659. Potency, µM (top dose mostly 57.5 µM), without a hit: top-dose activity change, negative = inhibition, hits mostly inhibitors. purified FLuc, Km substrates, luminescence inhibition;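 note: plate controls were vehicle for no effect and reference inhibitor for full effect; nearly all actives have a fitted effect of over 55% in size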
Target sequence (P08659 whole entry, looked up): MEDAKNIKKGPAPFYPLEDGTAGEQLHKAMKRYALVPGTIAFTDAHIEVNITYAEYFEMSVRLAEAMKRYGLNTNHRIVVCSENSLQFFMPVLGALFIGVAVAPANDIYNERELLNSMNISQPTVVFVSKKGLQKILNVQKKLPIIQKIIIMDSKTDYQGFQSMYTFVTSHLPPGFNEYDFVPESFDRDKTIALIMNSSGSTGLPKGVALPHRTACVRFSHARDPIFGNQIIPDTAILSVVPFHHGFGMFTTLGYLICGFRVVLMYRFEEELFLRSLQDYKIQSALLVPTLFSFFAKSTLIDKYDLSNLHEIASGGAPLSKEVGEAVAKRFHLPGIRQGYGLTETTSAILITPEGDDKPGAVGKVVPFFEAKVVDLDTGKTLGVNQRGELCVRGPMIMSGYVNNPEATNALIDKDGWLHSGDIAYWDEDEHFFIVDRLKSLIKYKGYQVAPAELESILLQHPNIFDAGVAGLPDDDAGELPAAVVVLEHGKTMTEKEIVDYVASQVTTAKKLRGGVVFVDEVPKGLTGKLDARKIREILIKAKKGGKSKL
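Biochemical qHTS of compounds, final roughly 60 µM downward over six points, against 10 nM purified firefly luciferase using Km concentrations of substrates (10 uM D-luciferin, 10 uM ATP) in Tris acetate pH 7.5 buffer; luminescence output.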
Rab9 prom act: qHTS Assay for Rab9 Promoter Activators | Huh7 Rab9 promoter-luciferase reporter, luminescence, 24 h | Potency, µM (doses to about 9.22 µM), for inactives: top-dose activation, negative = inhibition, hits mostly activators | hit rate 2.8% among 320,000; note: % of control where 0% means no effect; nearly all actives have a fitted effect of over 60% in size
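Quantitative HTS format; Huh7 Rab9-luciferase reporter cells (1500/well) receive compound 2 h post-plating, incubate 24 h at 37 °C, then get luciferase reagent for 10 min before luminescence reading.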
An asterisk follows results filed as active; ? = inconclusive; nt = not tested or not shown; [ ] = another dose, or the depositor's remark. Calls come from the whole dose curve; as a rule, active = well fitted curve in the direction sought with a large enough effect; inconclusive = small, poorly fitted or top-dose-only effect, or another doubt; inactive = no such curve, though single readings can be large; an effect the other way counts as inactive or inconclusive. Potency is the fitted concentration of half-maximal effect.

SMILES	ELG1 genotoxic	SMN2 splice up	NPC1 promoter act	KinaseGlo FLuc	FLuc modulator	Rab9 prom act
Cc1cc(SCC(=O)NCc2ccccc2Cl)nc(=O)[nH]1	nt	nt	nt	nt	6%	nt
CCCn1cc(S(=O)(=O)c2ccc(C)c(C)c2)c(=O)c2cc(F)c(N3CCC(C)CC3)cc21	nt	nt	nt	nt	-5%	nt
S=c1[nH]nc(-c2ccc3ccccc3n2)o1	11%	-19%	-1%	-4%	?	-2%
Cc1ccc(-c2ccc(SCC(=O)NC3CCCCC3)nn2)cc1	10%	nt	?	nt	2.7µM*	28%
COc1ccc(/C=N/NC(=O)c2ccc3nc[nH]c3c2)c(OC)c1OC	-4%	nt	-5%	nt	-20%	-1%
Clc1ccc(-n2nnc(-c3cccnc3Cl)n2)cn1	?	nt	?	nt	13µM*	?
CN(C(=O)CSc1ncnc2scc(-c3ccccc3)c12)C1CCS(=O)(=O)C1 (configuration not stated)	3%	8%	1%	-2%	0%	-2%
CCCN(CCC)CC(O)Cn1cc(/C=C/C(=O)c2ccc(OC)cc2)c2ccccc21 (configuration not stated)	nt	-7%	nt	nt	-19%	nt
Clc1cccc(Cl)c1C1=NOC(c2nnc(-c3ccccc3)o2)C1 (configuration not stated)	16%	nt	30%	nt	19µM*	?
COc1ccc(NC(=O)c2cccc(S(=O)(=O)NCc3ccco3)c2)c(OC)c1	6%	nt	2%	nt	4%	-3%
COc1ccc(CCNC(=O)c2ccc3c(c2)CCN3S(=O)(=O)c2ccccc2)cc1OC	nt	-28%	nt	nt	-7%	nt
COc1ccc(O)c(-c2nc(N)nc(N)n2)c1	15%	nt	4µM*	nt	?	-1%
COC(=O)c1ccccc1NC(=O)COC(=O)CO/N=C(\C)c1ccc2c(c1)OCO2	3%	nt	-3%	nt	1%	4%
O=C(CCN1C(=O)/C(=C/c2ccco2)SC1=S)Nc1ccc(O)cc1C(=O)O	0%	nt	-1%	nt	?	-2%
COc1ccc(C(=O)CCC(=O)O)cc1	6%	-14%	1%	2%	4%	-8%
CCOc1ccccc1Nc1ncnc2c1cnn2-c1ccccc1	-5%	-6%	-1%	2%	-13%	0%
Cn1ncc(Cl)c1C(=O)NC(=S)Nc1sc2c(c1C#N)CCCCC2	1%	-17%	19%	0%	12µM*	5%
CC(C)CNC(=O)CC(c1ccccc1)c1ccccc1	-3%	-1%	-4%	-2%	-1%	14%
O=C(Nc1ccc(Cl)c(Cl)c1)c1ccc(Cl)c(Cl)c1	12%	nt	3.5µM*	nt	12µM*	3.5µM*
COc1ccc(-c2cc3c(=O)n(CC(=O)N4CCCCC4)ncn3n2)cc1	12%	nt	30%	nt	?	18%
COC(=O)CSc1nc(-c2cccs2)ccc1C#N	8.2µM*	14µM*	1.8µM*	-7%	?	2.2µM*
O=C(Nc1ccccc1)Nc1cccc(NC(=O)Nc2ccccc2)c1F	10%	nt	27%	nt	?	25%
Cc1ccc(C(=O)/C=C/c2ccc3c(c2)OCO3)o1	4%	3%	-5%	-12%	2.4µM*	25%

Screens deposited in PubChem by National Center for Advancing Translational Sciences (NCATS).
